Experimental data reported in the supplement of paper PMC4840960.

Legend:
[1] = system: E18 rat cortical neuron-glia co-culture; assay: fiber score / MBP score (myelination specific beyond OL differentiation) (ratio); higher = more myelination-specific MBP alignment; details: treatment time: 8 days (DIV5-DIV13)
How it was run: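 Papain-dissociated primary E18 rat cortical co-cultures, plated at 20,000 cells/well on poly-d-lysine/laminin 96-well plates, were exposed to library compounds at 1 or 5 µM in myelination medium between DIV5 and DIV13. Following fixation in 4 % paraformaldehyde, cultures were stained for MBP, Olig2 and DAPI, and four 10X fields per well were analysed in duplicate wells. Values are the ratio of fiber score (continuous MBP fiber length per Olig2+ nucleus) to MBP score (thresholded MBP area × intensity per Olig2+ nucleus).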

[2] = system: E18 rat cortical neuron-glia co-culture; assay: myelination (MBP fiber length per Olig2+ nucleus), % of 1 µM DAPT response (DMSO = 0) (% of DAPT); higher = more myelination, active = 50 or more; details: treatment time: 8 days (DIV5-DIV13)
How it was run: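 Myelination, expressed as continuous straight MBP fiber length per Olig2+ nucleus, was normalised to 0.1 % DMSO as 0 and a 1 µM positive control as 100. The cultures were primary E18 rat cortical co-cultures dissociated with papain and plated at 20,000 cells/well on poly-d-lysine/laminin-coated 96-well plates. They received library compounds at 1 or 5 µM in myelination medium between DIV5 and DIV13. Analysis covered four 10X fields per well in duplicate wells after 4 % paraformaldehyde fixation and immunostaining for MBP and Olig2 with DAPI.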

Compound	fiber score / MBP score ([1]; 1 µM)	fiber score / MBP score ([1]; 5 µM)	myelination ([2]; 1 µM)	myelination ([2]; 5 µM)
Nc1ccc(O)c(C(=O)O)c1 [Mesalamine]	0.748	0.63	-20.4 (inactive)	-28.3 (inactive)
CCc1c2c(nc3ccc(OC(=O)N4CCC(N5CCCCC5)CC4)cc13)-c1cc3c(c(=O)n1C2)COC(=O)[C@]3(O)CC [Irinotecan]	2.03		255 (active)	
Clc1ccc(COC(Cn2ccnc2)c2ccc(Cl)cc2Cl)cc1 (stereo not given) [Econazole]	0.731		0.139 (inactive)	
CN(CCCN1c2ccccc2CCc2ccccc21)CC(=O)c1ccc(Cl)cc1 [Lofepramine]	0.564		-18.3 (inactive)	
Nc1c2c(nc3ccccc13)CCCC2 [Tacrine]	0.655	0.566	-9.65 (inactive)	-14.9 (inactive)
CN1C(=O)CC[C@H]1c1cccnc1 [Cotinine]	0.604	0.723	-30.3 (inactive)	-28.1 (inactive)
Nc1ccc(S(=O)(=O)c2ccc(N)cc2)cc1 [Dapsone]	0.932	0.925	-3.07 (inactive)	-4.22 (inactive)
Clc1ccc(COC(Cn2ccnc2)c2ccc(Cl)cc2Cl)c(Cl)c1 (stereo not given) [Miconazole]	0.482		-12.3 (inactive)	
CN1CCN2c3ncccc3Cc3ccccc3C2C1 (stereo not given) [Mirtazapine]	0.861	1.07	-13.9 (inactive)	-4.21 (inactive)
CCOC(=O)[C@H](CCc1ccccc1)N[C@H]1CCc2ccccc2N(CC(=O)O)C1=O [Benazepril]	0.766	0.971	-15.3 (inactive)	-6.97 (inactive)
CCCc1nc2c(C)cc(-c3nc4ccccc4n3C)cc2n1Cc1ccc(-c2ccccc2C(=O)O)cc1 [Telmisartan]	0.729	0.799	-7.37 (inactive)	2.94 (inactive)
CN(C)CCC(c1ccc(Br)cc1)c1ccccn1 (stereo not given) [Brompheniramine]	0.611	0.693	-14.9 (inactive)	-12.4 (inactive)
CCN(CC)C(=S)SSC(=S)N(CC)CC [Disulfiram]	1.15		148	
CN(C)CCCN1c2ccccc2CCc2ccccc21 [Imipramine]	0.817	0.517	-3.36 (inactive)	-6.74 (inactive)
Nc1ncn([C@@H]2O[C@H](CO)[C@@H](O)[C@H]2O)c(=O)n1 [Azacitidine]	0.686	0.777	3.99 (inactive)	12.8 (inactive)
CN(C)CCOC(C)(c1ccccc1)c1ccccn1 (stereo not given) [Doxylamine]	0.674	0.969	-13.6 (inactive)	-5.08 (inactive)
CN(C)CCc1c[nH]c2ccc(Cn3cncn3)cc12 [Rizatriptan]	0.516	0.414	-15 (inactive)	-20.4 (inactive)
OCCN(CCO)c1nc(N2CCCCC2)c2nc(N(CCO)CCO)nc(N3CCCCC3)c2n1 [Dipyridamole]	1.01	0.523	3.14 (inactive)	-17.3 (inactive)
COc1cc(C)c(/C=C/C(C)=C/C=C/C(C)=C/C(=O)O)c(C)c1C [Acitretin]	1.04	1.45	0.3 (inactive)	12 (inactive)
CCCCNC(=O)NS(=O)(=O)c1ccc(C)cc1 [Tolbutamide]	0.923	0.898	-1.85 (inactive)	-4.03 (inactive)
c1ccc(CC2=NCCN2)cc1 [Tolazoline]	0.396		-13.6 (inactive)	
CCCNC(C)C(=O)Nc1ccccc1C (stereo not given) [Prilocaine]	0.73	1.1	-5.12 (inactive)	9.24 (inactive)
CCc1cc(C(N)=S)ccn1 [Ethionamide]	0.983	1.1	-1.99 (inactive)	3.35 (inactive)
Cc1cccc(C)c1NC(=O)C(C)N (stereo not given) [Tocainide]	0.776		-15 (inactive)	
O=C(O[C@@H]1C[C@@H]2C[C@H]3C[C@H](C1)N2CC3=O)c1c[nH]c2ccccc12 [Dolasetron]	0.649	0.701	-3.78 (inactive)	-14.7 (inactive)
COC1=C(OC)C(=O)C(CCCCCCCCCCO)=C(C)C1=O [Idebenone]	0.848		-12.8 (inactive)	
CCOC(=O)C1=C(C)NC(C)=C(C(=O)OCC)C1c1ccccc1/C=C/C(=O)OC(C)(C)C [Lacidipine]	0.575		-18.6 (inactive)	
O=c1[nH]cc(F)c(=O)[nH]1 [5-Fluorouracil]	1.24		174	
N[C@@H](Cc1cc(I)c(Oc2ccc(O)c(I)c2)c(I)c1)C(=O)O [Triiodothyronine]	0.895	1.21	-11.4 (inactive)	24.8 (inactive)
NC1CCN(c2cccc(Cl)n2)CC1	1.09	0.551	4.32 (inactive)	-35 (inactive)
